Source: PubChem BioAssay AID1159524 (National Center for Advancing Translational Sciences (NCATS), 2015)
The campaign covered roughly 410,000 compounds. About 5,100 (1.2%) were called active. Entries that show only a call come without a potency. About 8% were inconclusive and are not listed. Calls come from the whole dose curve; tested in HEK293T cells. This excerpt belongs to a sample that is enriched for actives.

Assay: High Throughput Screening for Foot and Mouth Disease Virus Antivirals; note: read-out not given here; nearly all actives have a fitted effect of over 45% in size
Conditions: FMDV antiviral cell-based qHTS; series mostly up to 57.9 µM
Potency is the fitted concentration of half-maximal effect.

| SMILES | Potency |
| --- | --- |
| COc1ccccc1C(=O)Nc1c(C(=O)Nc2ccc(C)cc2)oc2ccccc12 | inactive |
| COc1ccc(CS(=O)/C(Cl)=C(/Cl)C(=O)Nc2ccc(OC)nc2)cc1 (centres undefined) | 5.62 µM (active) |
| CCOC(=O)C1=C(c2ccccc2)NC(=O)NC1c1cc(OC)c(OC)cc1OC (centres undefined) | inactive |
| Cc1ccc(S(=O)(=O)c2c(Nc3cccc(Cl)c3)sc(C(=O)c3ccc4c(c3)OCO4)c2N)cc1 | inactive |
| CCc1ccccc1OCCSc1nc(-c2cccs2)nc2cc(=O)[nH]n12 | inactive |
| CCn1cc(C(=O)N2CCN(c3cc(C)ccc3C)CC2)c(=O)c2cc(S(=O)(=O)N(C)C3CCCCC3)ccc21 | inactive |
| CCOc1ccc(N/C=C/C(=O)c2ccccc2)cc1 | 10 µM (active) |
| COc1ccccc1C(=O)N[C@@H]1c2ccccc2C2(CCN(C(=O)c3csnn3)CC2)[C@H]1OC | inactive |
| O=C(c1cc(C(F)(F)F)cc(C(F)(F)F)c1)N1CCC2(CCCN(Cc3ccncc3)C2)CC1 | inactive |
| CC(CCC(=O)O)C1CCC2C3C(O)C[C@@H]4CC(O)CC[C@@]4(C)C3CC[C@@]12C (some centres undefined) | inactive |
| COc1cc2c(cc1O)C(SC)=NC(C)(C)C2 | 20 µM (active) |
| COc1cccc(-c2ccc(SCC(=O)N3CCN(c4ccccc4)CC3)nn2)c1 | 12.6 µM (active) |
| COCCn1c(=O)c(-c2cc(F)cc(F)c2)nc2cnc(N3CCNCC3)nc21 | inactive |
| COc1ccc(-c2cn3nc(N4CCCC(C(=O)NCCCOC(C)C)C4)sc3n2)cc1 (centres undefined) | inactive |
| COCCn1c(=O)c(-c2cccs2)nc2cnc(N3CCN(C)CC3)nc21 | inactive |
| CC(=O)OCC(=O)[C@@]1(O)CCC2C3CCC4=CC(=O)CC[C@]4(C)C3C(=O)C[C@]21C (some centres undefined) | inactive |
| COc1ccc(CNc2ncncc2-c2ccccc2C)c(OC)c1 | inactive |
| Cc1cc(C(=O)CCl)c(C)n1CC1COc2ccccc2O1 (centres undefined) | 12.6 µM (active) |
| O=C(/C=C/c1cnc2ccccc2n1)NC1CCCCCC1 | inactive |
| Cc1ccc(N2CCN(C(=O)c3cccs3)CC2)c(C)c1 | inactive |
| Cc1ccc(NC(=O)c2cnc(SCC(=O)NCC3CCCO3)n(C)c2=O)cc1 (centres undefined) | 25.1 µM (active) |
| COc1ccc(CCNC(=O)C2CCCN2C(=O)Nc2ccccc2)cc1OC (centres undefined) | inactive |
| COc1ccc(S(=O)(=O)N2CCCCCC2)cc1C(=O)N(C)Cc1cccc(OC)c1OC | inactive |
| CC(C)C(NS(=O)(=O)c1ccc(-c2ccc(Br)cc2)cc1)C(=O)O (centres undefined) | inactive |
| Cc1ccnc(SCCn2c(Br)nc3c2c(=O)[nH]c(=O)n3C)n1 | inactive |

| SMILES | Potency |
| --- | --- |
| CCC(=O)N1CCc2cc(CNS(=O)(=O)c3ccc(Br)s3)ccc21 | inactive |
| O=C(NCCN1CCOCC1)c1cnn(-c2nccc(-c3cccs3)n2)c1C1CC1 | inactive |
| Cc1ccc(-c2nc(C#N)c(NCCCn3ccnc3)o2)cc1 | inactive |
| C=C1C(=O)C23C(O)C1CCC2[C@]12COC3(O)C(O)C1C(C)(C)CC[C@H]2O (some centres undefined) | 28.2 µM (active) |
| Nc1nnc(SCC(=O)Nc2ccc3nc(SCC(=O)Nc4ccccc4)sc3c2)s1 | 20 µM (active) |
| COc1ccc(CCCOC(Cn2ccnc2)c2ccc(OC)cc2)cc1 (centres undefined) | inactive |
| COc1cc2c(cc1OC)CC1(CCCCC1)N=C2 | inactive |
| COc1cccc(C(=O)Nc2c3c(nn2-c2cccc(C)c2C)CS(=O)(=O)C3)c1OC | inactive |
| Cc1ccc(SCC(=O)Nc2ccc3oc(-c4ccccc4F)nc3c2)cc1 | inactive |
| O=C(CSc1nc2cc3c(cc2c(=O)n1CCC1=CCCCC1)OCO3)NCc1ccco1 | inactive |
| COc1ccc(C(=O)NCc2ccc(Cl)cc2)cc1S(=O)(=O)N1CCCC1 | inactive |
| O=C1NC(=O)N(CCc2ccc(F)cc2)C(=O)/C1=C/C=C/c1ccccc1 | 10 µM (active) |
| COc1cn(CC(=O)Nc2cccc(C)c2C)c(CN2CCCCC2)cc1=O | inactive |
| C=CCNC(=S)N/N=C/c1ccc(C)s1 | inactive |
| Nc1ccc2c(c1)C(=Cc1cccnc1)c1ccccc1-2 | inactive |
| CN1C2CC3CC1C(O3)C2O (centres undefined) | inactive |
| CCOC(=O)c1scc(-c2ccccc2)c1S(=O)(=O)Nc1ccccc1F | inactive |
| O=C(NCc1ccc(Cl)cc1)c1ccc2c(c1)nnn2C1CCCC1 | inactive |
| COc1cccc(NC(=O)N2CCN(C(=O)c3nsc4ccccc34)CC2)c1 | inactive |
| O=C(NC1(C(F)(F)F)N=C(c2ccccc2)N(C2CCCCC2)C1=O)c1ccccc1F (centres undefined) | inactive |
| O=C(Nc1ccccc1)N1CCN(C2c3ccccc3-c3ccccc32)CC1 | inactive |
| O=c1c(-c2ccc(F)cc2)nc2cncnc2n1-c1ccccc1 | inactive |
| COCCCNC(=O)c1ccc(-c2c(C)noc2C)c2ccoc12 | inactive |
| Cc1csc(NC(=O)C2CCN(S(=O)(=O)c3ccccc3)CC2)n1 | inactive |
| COc1ccc(C(C(=O)NC2CCCCC2)N(C(=O)CCl)c2ccccc2Cl)cc1 (centres undefined) | inactive |

| SMILES | Potency |
| --- | --- |
| CC(C)C(N)C(=O)OCCOCn1cnc2c(=O)[nH]c(N)nc21 (centres undefined) | inactive |
| O=c1ccc2c(-c3ccccc3S(=O)(=O)O)c3ccc(O)c(O)c3oc-2c1O | 7.08 µM (active) |
| CCS(=O)(=O)N1CCN(C(=O)c2cccs2)CC1 | inactive |
| O=C(c1ccccc1Oc1ccccc1)N1CCN(c2ccc(F)cc2)CC1 | inactive |
| Cc1cccc(CC(=O)Nc2cccc(-c3cn4cccnc4n3)c2)c1 | inactive |
| CC(C)(C)OC(=O)NNc1c2ccccc2nc2ccccc12 | 20 µM (active) |
| CN(c1ccc2nc3ccccc3c(=O)n2n1)C1CCCCC1 | 20 µM (active) |
| CCOC(=O)N1CCC(N2CCOc3ccc(CN4CCC(O)(c5cccnc5)CC4)cc3C2)CC1 | inactive |
| CCCc1[nH]nc2c1C(c1ccc(Br)s1)C(C#N)=C(N)O2 (centres undefined) | 25.1 µM (active) |
| Nc1nc2c(nc(Cl)n2C2OC(CO)C(O)C2O)c(=O)[nH]1 (centres undefined) | inactive |
| CC(O)(c1cccc(F)c1)c1nc(-c2ccc3c(c2)OCO3)cs1 (centres undefined) | inactive |
| CN(C)S(=O)(=O)c1ccc(NC(=O)COC(=O)c2n[nH]c3ccccc23)cc1 | 22.4 µM (active) |
| O=C(CC(O)(C(F)(F)F)C(F)(F)F)Nc1ccc(Cl)c(Cl)c1 | 8.91 µM (active) |
| C=CCSSCC=C | inactive |
| CC(C)CCn1c(=O)c2c(nc3n2CCCN3Cc2ccccc2)n(C)c1=O | inactive |
| CCCCc1nnc(NC(=O)CSc2nc(N)cc(=O)[nH]2)s1 | inactive |
| CCOc1cc(C(=O)Nc2nnc3n2CCS3)cc(OCC)c1OCC | inactive |
| N[C@H](C(=O)O)c1ccc(C(=O)O)c(O)c1 | inactive |
| CN[C@@H]1[C@H](O[C@H]2[C@H](O[C@H]3[C@H](O)[C@@H](O)[C@H](N=C(N)N)[C@@H](O)[C@@H]3N=C(N)N)O[C@@H](C)[C@]2(O)CO)O[C@@H](CO)[C@H](O)[C@H]1O | inactive |
| CS(=O)(=O)Nc1cccc(-c2cncnc2Nc2ccccc2)c1 | inactive |
| CCn1c(C(=O)Nc2cc(Cl)ccc2C)cc2sc(Cl)cc21 | inactive |
| COc1cccc(CNC(=O)Cc2csc3nc(-c4ccccc4)cn23)c1 | inactive |
| CC1CN/C(=C\C(=O)c2ccc(Br)cc2)C(=O)N1 (centres undefined) | 12.6 µM (active) |
| Cc1cccc(C(=O)OC(C)C(=O)NC2CCCc3ccccc32)c1O (centres undefined) | inactive |
| Cn1c(=O)c([N+](=O)[O-])c(Oc2ccccc2)c2ccccc21 | 28.2 µM (active) |

| SMILES | Potency |
| --- | --- |
| C=CCN1CCC2(C)c3cc(O)ccc3CC1[C@@H]2C (some centres undefined) | inactive |
| Cc1ccc(Cl)c(OCC(=O)N(C)CC(=O)Nc2ccc(N3CCOCC3)cc2)c1 | inactive |
| O=C(c1csnn1)N1CCC2(CC1)CN(c1ncccn1)C2 | inactive |
| O=C(/C(=C/c1cccc(Cl)c1)c1nc2ccccc2[nH]1)c1ccccc1 | 7.94 µM (active) |
| Cc1ccc(CSc2nc3ccsc3c(=O)n2CCC(C)C)cc1 | inactive |
| CC(C)NC[C@H](O)c1ccc2ccccc2c1 | inactive |
| CS(=O)(=O)N1CCC2(CC1)CN(Cc1ccccc1)C2 | inactive |
| COc1ccccc1CCn1c(=O)c(-c2cn(C)c3ccccc23)nc2cncnc21 | inactive |
| CCCCNC(=O)CN1C(=O)NC(Cc2ccccc2)(Cc2ccccc2)C1=O | inactive |
| CCc1c2c(nc3ccc(O)cc13)-c1cc3c(c(=O)n1C2)COC(=O)[C@]3(O)CC | inactive |
| O=C(O)c1c(CNCc2cccc(F)c2)c2ccccc2n1Cc1ccccc1 | inactive |
| COc1ccc(-c2csc3ncnc(Oc4ccc5c(C)cc(=O)oc5c4)c23)cc1 | inactive |
| CC(C)[C@@H]1NC(=O)[C@H](Cc2ccccc2)NC(=O)[C@@H](CC(=O)O)NC(=O)CNC(=O)[C@H](CCCNC(=N)N)NC1=O | inactive |
| CCCCC(=O)N(C)c1c(CC)nc2c(OCc3ccc(Cl)cc3Cl)cccn12 | inactive |
| O=C(c1cnccn1)N1CCC2(CCCN(Cc3ccccc3)C2)CC1 | inactive |
| O=C(c1ccco1)N(Cc1nc2ccccc2c(=O)[nH]1)C1CCCC1 | inactive |
| c1ccc2c(c1)C(=NC1CCCCC1)NC2=NC1CCCCC1 | 15.8 µM (active) |
| COc1ccc(CCNC(=O)c2ccc3c(c2)sc2nc(-c4ccc(C)cc4)cn23)cc1OC | inactive |
| C=CS(=O)c1sc(Cl)c(N2CCOCC2)c1[N+](=O)[O-] (centres undefined) | 28.2 µM (active) |
| CC(=O)c1ccc(NC(=O)c2ccc3c(Cl)c4c(nc3c2)CCCC4)cc1 | 22.4 µM (active) |
| CS(=O)(=O)N1CCC2(CC1)CN(c1ccncc1)C2 | inactive |
| Cc1cccc(-n2ncc(C(=O)N3CCN(c4ccc(Cl)cc4)CC3)c2C2CCN(C(=O)OC(C)(C)C)CC2)c1 | inactive |
| O=C(CSc1ccccc1F)NC1CCS(=O)(=O)C1 (centres undefined) | inactive |
| CCn1c(C)c(C)c2cc(C(=O)N3CCN(c4cccc(C)c4C)CC3)ccc21 | inactive |
